Data reported in PubChem BioAssay AID1159580 (chemical genetic matrix, 2015).
The whole screen tested about 5,500 compounds, of which about 2,000 (36%) were called active. Another 18% or so got no clear call; they are omitted. No stated cut-off is given here; in the data, active means normalized growth mostly below about 0.91 (no sharp cut-off); inconclusive means no clear call, values can overlap the other calls; inactive means mostly above about 0.92. The list shows a part of the results.

Test: chemical genetic growth profiling, strain panel (AID 1159580);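 further: tested at 20 µM; growth read once vehicle control cultures reached saturation at 30 °C; 1 = growth at the plate median or of vehicle wells; lower values mean less growth of the strain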
Conditions: growth OD

Measured: normalized growth

Cc1nnc(NS(=O)(=O)c2ccc(N)cc2)s1
inactive: S. cerevisiae deletion strains, locus YKL009W, strain mrt4, active compounds read low 1.05 | S. cerevisiae deletion strains, locus YKL068W, active compounds read low 0.996 | S. cerevisiae deletion strains, locus YKL085W, strain MDH1 (second series), active compounds read low 0.998 | S. cerevisiae deletion strains, locus YKL085W, strain MDH1, active compounds read low 0.998 | S. cerevisiae deletion strains, locus YKL160W, strain elf1, active compounds read low 1.01 | S. cerevisiae deletion strains, locus YKL190W, strain CNB1, active compounds read low 1.02 | S. cerevisiae deletion strains, locus YKR001C, strain vps1, active compounds read low 1.02 | S. cerevisiae deletion strains, locus YKR026C, strain gcn3, active compounds read low 1.01 | S. cerevisiae deletion strains, locus YKR091W, strain srl3, active compounds read low 0.99 | S. cerevisiae deletion strains, locus YLL001W, strain dnm1, active compounds read low 0.995 | S. cerevisiae deletion strains, locus YLL026W, active compounds read low 0.998 | S. cerevisiae deletion strains, locus YLL041C, strain sdh2, active compounds read low 1 | S. cerevisiae deletion strains, locus YLR027C, strain aat2, active compounds read low 1.01 | S. cerevisiae deletion strains, locus YLR039C, strain RIC1, active compounds read low 1.09 | S. cerevisiae deletion strains, locus YLR058C, strain SHM2, active compounds read low 1.01 | S. cerevisiae deletion strains, locus YLR102C, strain apc9, active compounds read low 0.985 | S. cerevisiae deletion strains, locus YLR113W, strain HOG1, active compounds read low 0.966 | S. cerevisiae deletion strains, locus YLR221C, strain rsa3, active compounds read low 1.01 | S. cerevisiae deletion strains, locus YLR258W, strain gsy2, active compounds read low 0.997 | S. cerevisiae deletion strains, locus YLR262C, strain YPT6 (second series), active compounds read low 0.99 | S. cerevisiae deletion strains, locus YLR262C, strain YPT6, active compounds read low 1.07 | S. cerevisiae deletion strains, locus YLR268W, strain sec22, active compounds read low 1.04 | S. cerevisiae deletion strains, locus YLR320W, strain mms22, active compounds read low 0.99 | S. cerevisiae deletion strains, locus YLR330W, strain CHS5, active compounds read low 1.01 | S. cerevisiae deletion strains, locus YLR342W, strain FKS1 (second series), active compounds read low 1.04 | S. cerevisiae deletion strains, locus YLR342W, strain FKS1, active compounds read low 0.996 | S. cerevisiae deletion strains, locus YLR357W, strain rsc2, active compounds read low 1.03 | S. cerevisiae deletion strains, locus YLR370C, strain arc18, active compounds read low 1.01 | S. cerevisiae deletion strains, locus YLR371W, strain rom2, active compounds read low 0.984 | S. cerevisiae deletion strains, locus YLR384C, strain iki3, active compounds read low 1 | S. cerevisiae deletion strains, locus YLR418C, strain cdc73, active compounds read low 1.04 | S. cerevisiae deletion strains, locus YML016C, strain PPZ1, active compounds read low 1.01 | S. cerevisiae deletion strains, locus YML032C, strain rad52, active compounds read low 1.01 | S. cerevisiae deletion strains, locus YML120C, strain ndi1, active compounds read low 0.987 | S. cerevisiae deletion strains, locus YML124C, strain tub3, active compounds read low 1 | S. cerevisiae deletion strains, locus YMR058W, strain fet3, active compounds read low 0.998 | S. cerevisiae deletion strains, locus YMR078C, strain ctf18, active compounds read low 0.991 | S. cerevisiae deletion strains, locus YMR125W, strain sto1, active compounds read low 0.998 | S. cerevisiae deletion strains, locus YMR129W, active compounds read low 1.01 | S. cerevisiae deletion strains, locus YMR205C, strain PFK2, active compounds read low 1 | S. cerevisiae deletion strains, locus YMR223W, strain ubp8, active compounds read low 0.997 | S. cerevisiae deletion strains, locus YMR231W, strain pep5, active compounds read low 1 | S. cerevisiae deletion strains, locus YMR263W, strain SAP30, active compounds read low 1.01 | S. cerevisiae deletion strains, locus YMR307W, strain GAS1, active compounds read low 0.987 | S. cerevisiae deletion strains, locus YNL067W, strain RPL9B, active compounds read low 1.02 | S. cerevisiae deletion strains, locus YNL071W, strain lat1, active compounds read low 0.993 | S. cerevisiae deletion strains, locus YNL128W, strain TEP1, active compounds read low 1.03 | S. cerevisiae deletion strains, locus YNL153C, strain GIM3, active compounds read low 1.01 | S. cerevisiae deletion strains, locus YNL183C, strain NPR1, active compounds read low 0.953 | S. cerevisiae deletion strains, locus YNL209W, strain ssb2, active compounds read low 1.01 | S. cerevisiae deletion strains, locus YNL233W, strain BNI4, active compounds read low 1.01 | S. cerevisiae deletion strains, locus YNL248C, strain rpa49, active compounds read low 1.01 | S. cerevisiae deletion strains, locus YNL250W, strain rad50, active compounds read low 1.01 | S. cerevisiae deletion strains, locus YNL271C, strain bni1, active compounds read low 1 | S. cerevisiae deletion strains, locus YNL298W, strain CLA4, active compounds read low 1.03 | S. cerevisiae deletion strains, locus YNL307C, strain MCK1, active compounds read low 1 | S. cerevisiae deletion strains, locus YNL322C, strain KRE1 (second series), active compounds read low 0.999 | S. cerevisiae deletion strains, locus YNR049C, strain mso1, active compounds read low 1 | S. cerevisiae deletion strains, locus YNR052C, strain pop2, active compounds read low 0.989 | S. cerevisiae deletion strains, locus YOL006C, strain TOP1, active compounds read low 1.04 | S. cerevisiae deletion strains, locus YOL012C, strain htz1 0.962 | S. cerevisiae deletion strains, locus YOL147C, strain pex11, active compounds read low 0.986 | S. cerevisiae deletion strains, locus YOR001W, strain rrp6, active compounds read low 1 | S. cerevisiae deletion strains, locus YOR061W, strain CKA2, active compounds read low 1.01 | S. cerevisiae deletion strains, locus YOR069W, strain VPS5, active compounds read low 1.01 | S. cerevisiae deletion strains, locus YOR070C, strain gyp1, active compounds read low 1.01 | S. cerevisiae deletion strains, locus YOR080W, strain dia2, active compounds read low 1 | S. cerevisiae deletion strains, locus YOR083W, strain WHI5, active compounds read low 0.978 | S. cerevisiae deletion strains, locus YOR106W, strain vam3, active compounds read low 1.02 | S. cerevisiae deletion strains, locus YOR136W, strain idh2, active compounds read low 0.992 | S. cerevisiae deletion strains, locus YOR144C, strain elg1, active compounds read low 0.992 | S. cerevisiae deletion strains, locus YOR184W, strain ser1, active compounds read low 1.01 | S. cerevisiae deletion strains, locus YOR231W, strain MKK1, active compounds read low 1.01 | S. cerevisiae deletion strains, locus YOR265W, strain rbl2, active compounds read low 1 | S. cerevisiae deletion strains, locus YOR270C, strain vph1, active compounds read low 1.02 | S. cerevisiae deletion strains, locus YOR290C, strain snf2, active compounds read low 1 | S. cerevisiae deletion strains, locus YOR316C, strain cot1, active compounds read low 0.99 | S. cerevisiae deletion strains, locus YPL051W, strain arl3, active compounds read low 1 | S. cerevisiae deletion strains, locus YPL078C, strain atp4, active compounds read low 0.999 | S. cerevisiae deletion strains, locus YPL106C, strain sse1, active compounds read low 1.02 | S. cerevisiae deletion strains, locus YPL240C, strain hsp82, active compounds read low 1.02 | S. cerevisiae deletion strains, locus YPL241C, strain CIN2, active compounds read low 1.01 | S. cerevisiae deletion strains, locus YPL256C, strain CLN2, active compounds read low 0.979 | S. cerevisiae deletion strains, locus YPR119W, strain clb2, active compounds read low 0.989 | S. cerevisiae deletion strains, locus YPR141C, strain kar3, active compounds read low 1.01 | S. cerevisiae deletion strains, locus YPR163C, strain tif3, active compounds read low 0.992 | S. cerevisiae deletion strains, locus YPR167C, strain met16, active compounds read low 0.997 | S. cerevisiae deletion strains, strain wtn01, active compounds read low 1.02 | S. cerevisiae strains, strain wild type, active compounds read low 1.01
